Measurements reported in PubChem BioAssay AID1159580 (chemical genetic matrix, 2015).
Several values for one entry are separate records, joined by “and”; a condition that tells them apart may be missing. Identical values can stand only once. Hit rate of the full screen: of about 5,500 compounds, about 2,000 (36%) were called active. Another 18% or so got no clear call; they are omitted. Rule as the data show it: active = normalized growth mostly below about 0.91 (no sharp cut-off); inconclusive = no clear call, values can overlap the other calls; inactive = mostly above about 0.92. The list shows a part of the results.

Assay: chemical genetic growth profiling, strain panel (AID 1159580);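 also: tested at 20 µM; growth read once vehicle control cultures reached saturation at 30 °C; 1 = growth at the plate median or of vehicle wells; lower values mean less growth of the strain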
Settings: S. cerevisiae deletion strains, growth OD

Measured: normalized growth

CC1OC1P(=O)(O)O (stereo not given)
inactive: locus YAL021C, strain ccr4, active compounds read low 1 | locus YAL026C, strain drs2, active compounds read low 1.02 | locus YAL030W, strain snc1, active compounds read low 0.998 | locus YAL040C, strain CLN3, active compounds read low 0.959 | locus YBL061C, strain skt5, active compounds read low 0.996 | locus YBR009C, strain hhf1, active compounds read low 0.978 | locus YBR021W, strain FUR4, active compounds read low 0.973 | locus YBR023C, strain chs3, active compounds read low 0.988 | locus YBR171W, strain sec66, active compounds read low 1 | locus YBR229C, strain ROT2, active compounds read low 0.994 | locus YBR231C, strain swc5, active compounds read low 0.992 | locus YBR279W, strain paf1, active compounds read low 0.991 | locus YCL011C, strain gbp2, active compounds read low 1.03 | locus YCL016C, strain dcc1, active compounds read low 0.984 | locus YCL029C, strain bik1, active compounds read low 0.993 | locus YCL061C, strain MRC1 (second series), active compounds read low 1.01 | locus YCL069W, strain vba3, active compounds read low 1 | locus YCR088W, strain abp1, active compounds read low 1 | locus YDL005C, strain med2, active compounds read low 0.977 | locus YDL035C, strain GPR1, active compounds read low 0.991 | locus YDL040C, strain nat1, active compounds read low 0.991 | locus YDL074C, strain BRE1, active compounds read low 1.04 | locus YDL101C, strain DUN1, active compounds read low 0.992 | locus YDL134C, strain PPH21, active compounds read low 0.977 | locus YDL185W, strain tfp1, active compounds read low 0.979 | locus YDL192W, strain arf1, active compounds read low 0.991 | locus YDR001C, strain nth1, active compounds read low 1 | locus YDR069C, strain doa4, active compounds read low 0.986 | locus YDR101C, strain arx1, active compounds read low 1 | locus YDR137W, strain rgp1, active compounds read low 1.01 | locus YDR150W, strain NUM1, active compounds read low 0.994 and 1 | locus YDR159W, strain sac3, active compounds read low 0.934 | locus YDR162C, strain NBP2, active compounds read low 0.987 | locus YDR195W, strain ref2 0.983 | locus YDR297W, strain sur2, active compounds read low 1.01 | locus YDR318W, strain mcm21, active compounds read low 0.984 | locus YDR334W, strain swr1, active compounds read low 1 | locus YDR335W, strain msn5, active compounds read low 0.996 | locus YDR363W, strain ESC2, active compounds read low 0.974 | locus YDR388W, active compounds read low 0.988 | locus YDR392W, strain spt3, active compounds read low 0.892 | locus YDR502C, strain sam2, active compounds read low 0.983 | locus YEL003W, strain gim4, active compounds read low 1 | locus YEL037C, strain rad23, active compounds read low 1 | locus YEL061C, strain CIN8 (second series), active compounds read low 1 | locus YEL061C, strain CIN8, active compounds read low 1 | locus YER002W, strain NOP16, active compounds read low 0.978 | locus YER015W, strain faa2, active compounds read low 0.981 | locus YER016W, strain bim1, active compounds read low 0.974 | locus YER110C, active compounds read low 0.987 | locus YER111C, strain swi4, active compounds read low 1 | locus YER155C, strain BEM2 (second series), active compounds read low 0.965 | locus YER155C, strain BEM2, active compounds read low 0.994 | locus YER167W, strain BCK2, active compounds read low 0.973 | locus YFR010W, strain ubp6, active compounds read low 1 | locus YGL078C, strain dbp3, active compounds read low 0.988 | locus YGL086W, strain mad1, active compounds read low 1 | locus YGL167C, strain pmr1, active compounds read low 0.997 | locus YGL173C, strain kem1, active compounds read low 0.99 | locus YGL227W, strain vid30, active compounds read low 1 | locus YGL240W, strain doc1, active compounds read low 0.968 | locus YGL248W, strain PDE1, active compounds read low 1.01 | locus YGL253W, strain hxk2, active compounds read low 1.03 | locus YGR078C, strain PAC10, active compounds read low 1.02 | locus YGR135W, strain pre9, active compounds read low 0.966 | locus YGR252W, strain gcn5, active compounds read low 0.982 | locus YHR013C, strain ard1, active compounds read low 0.987 | locus YHR027C, strain rpn1, active compounds read low 0.993 | locus YHR030C, strain SLT2, active compounds read low 0.994 | locus YHR079C, strain IRE1 (second series), active compounds read low 0.989 | locus YHR094C, strain hxt1, active compounds read low 0.987 | locus YHR129C, strain ARP1, active compounds read low 0.987 | locus YHR142W, strain chs7, active compounds read low 1.01 | locus YHR200W, strain rpn10, active compounds read low 0.989 | locus YIL066C, strain RNR3, active compounds read low 1 | locus YIL073C, strain SPO22, active compounds read low 0.944 | locus YIL125W, strain kgd1, active compounds read low 0.992 | locus YIR030C, strain dcg1, active compounds read low 0.985 | locus YJL092W, strain hpr5, active compounds read low 1 | locus YJL095W, strain BCK1 (second series), active compounds read low 0.998 | locus YJL095W, strain BCK1, active compounds read low 1.01 | locus YJL115W, strain asf1, active compounds read low 1 | locus YJL129C, strain trk1, active compounds read low 1.01 | locus YJL134W, strain LCB3, active compounds read low 0.989 | locus YJL154C, strain vps35, active compounds read low 0.996 | locus YJL164C, strain tpk1, active compounds read low 0.986 | locus YJL166W, strain qcr8, active compounds read low 0.986 | locus YJL168C, strain set2, active compounds read low 0.989 | locus YJL187C, strain SWE1 (second series), active compounds read low 1.02 | locus YJR043C, strain POL32, active compounds read low 1.01
